cardiac RTF act – cardiac RTF calcium sensitivity activators, primary screen, biochemical, IANBD-TnC fluorescence, EC20 calcium; IANBD-labeled TnC RTF fluorescence at EC20 calcium; 0% EC20 calcium, 100% full calcium; activation, % at 7.2 µM; 340,000 compounds, 0.24% hits; AID 493008, 2010;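 active = activation above the mean over all tested compounds plus 3 SD, cut at about 30% in these data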;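 note: rise in fluorescence read as greater calcium sensitivity of cardiac thin filaments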
E coli Lon inh – inhibitors of E. coli Lon protease, primary screen, biochemical, fluorescence polarization. purified E. coli Lon protease. inhibition, % at 7.94 µM. 360,000 compounds, 0.42% hits; in the data active = inhibition above about 13%, passing the limit was not always enough
Target sequence (P0A9M0 whole entry, looked up): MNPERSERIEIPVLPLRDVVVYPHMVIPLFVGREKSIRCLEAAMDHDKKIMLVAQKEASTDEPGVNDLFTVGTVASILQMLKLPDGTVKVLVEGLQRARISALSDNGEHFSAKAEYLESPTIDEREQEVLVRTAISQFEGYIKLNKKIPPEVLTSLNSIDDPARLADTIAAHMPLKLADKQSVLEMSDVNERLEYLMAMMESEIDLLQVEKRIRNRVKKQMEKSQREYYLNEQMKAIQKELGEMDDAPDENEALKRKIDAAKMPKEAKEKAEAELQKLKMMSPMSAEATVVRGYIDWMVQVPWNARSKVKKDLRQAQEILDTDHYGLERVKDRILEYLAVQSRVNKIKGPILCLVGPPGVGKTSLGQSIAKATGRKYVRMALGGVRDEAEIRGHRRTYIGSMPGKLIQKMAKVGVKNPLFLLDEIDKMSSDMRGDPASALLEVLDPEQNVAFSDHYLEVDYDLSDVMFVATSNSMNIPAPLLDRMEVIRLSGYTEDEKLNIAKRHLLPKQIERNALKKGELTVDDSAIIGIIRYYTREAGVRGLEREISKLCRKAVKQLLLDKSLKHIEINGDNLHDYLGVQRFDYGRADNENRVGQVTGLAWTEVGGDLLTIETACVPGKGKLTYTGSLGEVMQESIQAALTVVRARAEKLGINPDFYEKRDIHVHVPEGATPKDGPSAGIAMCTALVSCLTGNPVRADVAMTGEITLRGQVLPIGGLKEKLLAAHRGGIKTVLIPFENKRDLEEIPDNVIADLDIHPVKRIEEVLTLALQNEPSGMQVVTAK
Keap1-Nrf2 PPI – Keap1-Nrf2 protein-protein interaction inhibitors, primary screen, biochemical, fluorescence polarization, single point; 340,000 compounds, 0.15% hits; Kelch-like ECH-associated protein 1 (Homo sapiens), Q14145; Keap1 Kelch-Nrf2 peptide fluorescence polarization, 1536-well; inhibition, % at 9.4 µM; AID 504523, 2011; in the data active = inhibition above about 12%; inconclusive = no clear call, values can overlap the other calls; inactive = below about 7.3%;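 note: human Keap1 Kelch domain with fluorescein labeled Nrf2 9mer peptide probe; higher means more block of Keap1 binding to Nrf2 peptide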
Cardiac RTF inh – cardiac RTF calcium sensitivity inhibitors, primary screen, biochemical, IANBD-TnC fluorescence, EC70 calcium; IANBD-labeled cardiac RTF, Ca2+ fluorescence; Troponin I, cardiac muscle (Homo sapiens) + Troponin T, cardiac muscle (Homo sapiens) + …; 340,000 compounds, 0.12% hits; AID 493244, 2011; inhibition, % at 7.15 µM;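 active = inhibition above the mean inhibition of all tested compounds plus 3 SD, cut at about 17% in these data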;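 note: assay run at fixed EC70 calcium of 1.6 mM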
LANA DNA inh – inhibitors of KSHV C-LANA binding to DNA, primary screen, biochemical, fluorescence polarization, FAM-LBS DNA, MBP-C-LANA, single point; inhibition, % at 9 µM; 340,000 compounds, 0.078% hits; Kaposi's sarcoma herpesvirus LANA C-terminal domain (residues 932-1162) DNA binding;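 active = highest replicate inhibition at or above 60% at 9 µM, even if other replicates fall short; inactive = all replicates below 60% inhibition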
E coli Lon conf – E. coli Lon protease inhibitor retest, confirmation, biochemical, fluorescence polarization. shares compounds with E coli Lon inh. purified E. coli Lon. inhibition, % at 7.94 µM. 1,400 compounds, 31% hits. AID 602230, 2012; in the data active = inhibition above about 16%
Each line names hits and unclear results; the compound was inactive in the other large screens (follow-up assays come after a bar, where shown); ! = not active in a repeat. Sampled rows, rich in hits. Any-hit rate of the full collection: about 0.82%.

CN(C(=O)C(=O)c1cn(CC(=O)N2CCCC2)c2ccccc12)C1CCCCC1	E coli Lon inh 39 | E coli Lon conf inactive
CN(C)CCCN1C(=O)c2cccc3c([N+](=O)[O-])ccc(c23)C1=O	E coli Lon inh 131 | E coli Lon conf 43
COc1cccc(-c2cccc(-c3nc(C(=O)NCc4ccc(Oc5ccccc5)cc4)cc4c3[C@H](CCO)N(S(=O)C(C)(C)C)C4)c2)c1 (stereo not given in full)	none (no result: cardiac RTF act, Keap1-Nrf2 PPI, Cardiac RTF inh, LANA DNA inh)
COc1cccc(NC(=S)N2CCN(c3ccccn3)CC2)c1	E coli Lon inh active | E coli Lon conf inactive
COc1ccc(CC(=O)Nc2ccc(S(=O)(=O)Nc3cc(C)nc(C)n3)cc2)cc1OC	none (no result: cardiac RTF act, Keap1-Nrf2 PPI, Cardiac RTF inh, LANA DNA inh)
CC1CCCCC1=NNC(=O)c1ccccc1 (stereo not given)	none (no result: cardiac RTF act, Keap1-Nrf2 PPI, Cardiac RTF inh, LANA DNA inh)
CC1(OC(=O)c2ccco2)C(=O)C=C2C=C(C3CC3)OC=C2C1=O (stereo not given)	E coli Lon inh 25 | E coli Lon conf inactive
C(=C\c1ccccc1)/CN1CCN(C(c2ccccc2)c2nnnn2Cc2ccccc2)CC1 (stereo not given)	none (no result: cardiac RTF act, Keap1-Nrf2 PPI, Cardiac RTF inh, LANA DNA inh)
CCCC(=O)NC(c1ccc(OC)c(OC)c1)c1cc(Cl)c2cccnc2c1O (stereo not given)	E coli Lon inh 17 | E coli Lon conf 48
Cc1c([N+](=O)[O-])nnn1-c1cc(Cl)cc(Cl)c1	E coli Lon inh 28 | E coli Lon conf inactive
CC(=O)c1ccc2c(c1)c(C#N)c1ccccc1[n+]2[O-]	E coli Lon inh 96 | E coli Lon conf 88
CC(C)N1CCc2c(sc(NC(=S)NC(=O)c3ccccc3)c2C#N)C1	none
O=c1c(/C=C(\O)c2ccc(F)cc2)nc2ccccc2n1-c1ccccc1	cardiac RTF act 51, E coli Lon inh active | E coli Lon conf inactive
CC1CCCCC1NC(=O)COC(=O)CN1C(=O)c2ccccc2C1=O (stereo not given)	none
COC(=O)c1ccsc1NC(=O)CSc1nnnn1-c1ccccc1SC	E coli Lon inh 20.1 | E coli Lon conf inactive
CC1(c2nnnn2Cc2ccccc2)CCC(=O)N1Cc1cccs1 (stereo not given)	none (no result: cardiac RTF act, Keap1-Nrf2 PPI, Cardiac RTF inh, LANA DNA inh)
COC(=O)c1cc(=O)nc(NNC(C)=O)s1	none (no result: cardiac RTF act, Keap1-Nrf2 PPI, Cardiac RTF inh, LANA DNA inh)
COc1ccccc1N1CCN(S(=O)(=O)c2c(C)[nH]c(=O)[nH]c2=O)CC1	none
COc1ccc(OC)c(/C=C2\SC(=S)N(Cc3cccnc3)C2=O)c1	none
COCCN(CCOC)Cc1cc(=O)oc2ccc3ccccc3c12	none (no result: cardiac RTF act, Keap1-Nrf2 PPI, Cardiac RTF inh, LANA DNA inh)
O=C(COc1cccnc1[N+](=O)[O-])Nc1ncc(Cl)cc1Cl	E coli Lon inh 18 | E coli Lon conf inactive
O=C(NCc1ccccc1Cl)c1csc(COCCO)n1	none (no result: cardiac RTF act, Keap1-Nrf2 PPI, Cardiac RTF inh, LANA DNA inh)
Cc1ccccc1/C=C/c1cc[n+](C)cc1	none
CCOc1ccccc1C(=O)NCCC(=O)O	E coli Lon inh 17 | E coli Lon conf inactive
C=CCNC(=O)/C(C#N)=C/c1ccccc1[N+](=O)[O-]	E coli Lon inh 23 | E coli Lon conf 19
Cc1cccc(-c2cccc(NC(=O)C3CCCN(C(=O)c4csc(C)n4)C3)c2)c1 (stereo not given)	E coli Lon inh 79 | E coli Lon conf inactive
CCCCCCC(=O)O	none
CC1CCCN(C(=O)C(=O)c2cn(CC(=O)N3CCCCCC3)c3ccccc23)C1 (stereo not given)	E coli Lon inh 21 | E coli Lon conf inactive
CCn1c(CSc2nnc3ccccn23)nc2cc(C(=O)O)ccc21	E coli Lon inh 52 | E coli Lon conf 42
COc1ccccc1CNC(=O)COC(=O)Cn1cnc2c1c(=O)n(C)c(=O)n2C	E coli Lon inh 72 (no result: cardiac RTF act, Keap1-Nrf2 PPI, Cardiac RTF inh, LANA DNA inh) | E coli Lon conf inactive
COc1c(O)cccc1[C@@H](O)C1CCN(CCc2ccc(F)cc2)CC1	E coli Lon inh 35 | E coli Lon conf inactive
CC(C)c1cc(C(=O)N/N=C/c2c[nH]c3ccccc23)n[nH]1	E coli Lon inh 25 | E coli Lon conf inactive
CSCCC1NC(=O)C(C(C)=NNC(N)=O)=C1O (stereo not given)	none
C/C(N)=C(/C#N)C(=O)COC(=O)C1Cc2ccccc2CN1S(C)(=O)=O (stereo not given)	E coli Lon inh 16! | E coli Lon conf inactive
O=C(NCCNC(=O)c1ccc(-c2cc(Cl)ccc2Cl)o1)c1cnccn1	none (no result: cardiac RTF act, Keap1-Nrf2 PPI, Cardiac RTF inh, LANA DNA inh)
O=C(NCc1ccc(Cl)c(Cl)c1)c1cc(C2CCCCN2C(=O)c2ccccn2)on1 (stereo not given)	none (no result: cardiac RTF act, Keap1-Nrf2 PPI, Cardiac RTF inh, LANA DNA inh)
Cc1occc1C(=O)NC(C)C1CCCO1 (stereo not given)	E coli Lon inh 15 | E coli Lon conf inactive
CCCC1OC23CCCCC2C(C#N)(C(=N)O3)C1(C#N)C#N (stereo not given)	none
COc1ccccc1-c1cnc(C(O)c2ccc(Cl)cc2C)[nH]1 (stereo not given)	none (no result: cardiac RTF act, Keap1-Nrf2 PPI, Cardiac RTF inh, LANA DNA inh)
CC(=O)Nc1nc(C)c(Oc2ccccc2)c(=O)[nH]1	E coli Lon inh 23 | E coli Lon conf inactive
COc1cccc2cc(-c3nc(-c4cccs4)cs3)c(=O)oc12	none
CC(NC(=O)c1ccco1)C1CCCO1 (stereo not given)	none
N#Cc1c2c(c(=S)n(-c3ccccc3)c1N)CCCC2	E coli Lon inh 34 | E coli Lon conf 23
O=C(CSCc1cc(=O)n2ccsc2n1)Nc1ccc(F)cc1	E coli Lon inh 66 | E coli Lon conf inactive
CN1OC[C@@H]2CN(S(=O)(=O)c3cc(Cl)cc(Cl)c3)[C@H](c3ccc(-c4ccc(C#N)cc4)cc3)C[C@@H]21	none (no result: cardiac RTF act, Keap1-Nrf2 PPI, Cardiac RTF inh, LANA DNA inh)
CC1CCN(C(=O)C2CCN(c3ncnc4c3nc3n4CCCCC3)CC2)CC1	E coli Lon inh 20 | E coli Lon conf inactive
CN1CCN(c2cccc3c2S(=O)(=O)N[C@@H](Cc2ccccc2)CO3)CC1	none (no result: cardiac RTF act, Keap1-Nrf2 PPI, Cardiac RTF inh, LANA DNA inh)
COc1cc(NC(=O)c2ccc(F)cc2)ccc1NC(=O)c1cc2ccccc2o1	none
CCN(C(=O)CN1CCCc2cc(C)ccc21)c1c(N)n(Cc2ccccc2)c(=O)[nH]c1=O	none
CN(C)c1ccc2nc3c(=O)[nH]c(=O)nc-3n(CC(O)C(O)C(O)CO)c2c1 (stereo not given)	cardiac RTF act 125, E coli Lon inh 165 | E coli Lon conf 82
CCN(CC)S(=O)(=O)c1ccc(NC(=O)CC(NC(C)=O)c2ccccc2)cc1 (stereo not given)	E coli Lon inh 17 | E coli Lon conf inactive
CSc1ccc(CN2CCC2(C)C(=O)Nc2ccc3c(c2)OCO3)cc1 (stereo not given)	none (no result: cardiac RTF act, Keap1-Nrf2 PPI, Cardiac RTF inh, LANA DNA inh)
O=C(NCc1ccccc1Cl)c1csc([C@@H]2C[C@H](O)[C@@H](CO)O2)n1	none (no result: cardiac RTF act, Keap1-Nrf2 PPI, Cardiac RTF inh, LANA DNA inh)
OCC1(Cc2cccc(C(F)(F)F)c2)CCN(Cc2cc3ccccc3o2)CC1	E coli Lon inh 12 | E coli Lon conf inactive

Screens from PubChem.
